ChEMBL document CHEMBL1961873, “Compounds: GSK PKIS; Assays: Nanosyn kinase panel” (2012)

Molecular target: Insulin-like growth factor 1 receptor (Homo sapiens) (UniProt P08069)
Conditions: at 0.1 µM
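Further: values are mean percent inhibition of IGF1R kinase activity, from the GSK published kinase inhibitor set (PKIS) screening panel.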

Insulin-like growth factor 1 receptor (Homo sapiens), sequence (P08069 31-736 limits assumed): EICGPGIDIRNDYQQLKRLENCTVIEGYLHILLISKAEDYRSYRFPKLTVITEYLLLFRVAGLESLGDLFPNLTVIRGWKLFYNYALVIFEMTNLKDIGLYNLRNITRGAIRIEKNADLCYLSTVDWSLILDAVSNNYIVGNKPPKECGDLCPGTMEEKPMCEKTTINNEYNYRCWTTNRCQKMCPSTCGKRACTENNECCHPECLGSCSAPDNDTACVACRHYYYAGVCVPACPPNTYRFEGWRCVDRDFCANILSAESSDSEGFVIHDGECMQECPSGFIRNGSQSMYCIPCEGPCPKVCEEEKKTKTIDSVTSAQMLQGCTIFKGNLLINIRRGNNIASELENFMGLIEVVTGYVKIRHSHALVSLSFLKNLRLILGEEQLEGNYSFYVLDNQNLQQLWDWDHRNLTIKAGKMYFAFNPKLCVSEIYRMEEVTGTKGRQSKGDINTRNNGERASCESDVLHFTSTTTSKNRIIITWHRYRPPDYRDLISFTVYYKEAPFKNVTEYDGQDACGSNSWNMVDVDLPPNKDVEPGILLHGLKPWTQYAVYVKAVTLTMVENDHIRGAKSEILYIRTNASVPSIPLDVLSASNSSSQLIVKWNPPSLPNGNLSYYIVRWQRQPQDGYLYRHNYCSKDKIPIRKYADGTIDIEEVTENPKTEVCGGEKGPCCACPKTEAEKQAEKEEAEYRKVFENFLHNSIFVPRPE
Insulin-like growth factor 1 receptor (Homo sapiens), sequence (P08069 741-1367 limits assumed): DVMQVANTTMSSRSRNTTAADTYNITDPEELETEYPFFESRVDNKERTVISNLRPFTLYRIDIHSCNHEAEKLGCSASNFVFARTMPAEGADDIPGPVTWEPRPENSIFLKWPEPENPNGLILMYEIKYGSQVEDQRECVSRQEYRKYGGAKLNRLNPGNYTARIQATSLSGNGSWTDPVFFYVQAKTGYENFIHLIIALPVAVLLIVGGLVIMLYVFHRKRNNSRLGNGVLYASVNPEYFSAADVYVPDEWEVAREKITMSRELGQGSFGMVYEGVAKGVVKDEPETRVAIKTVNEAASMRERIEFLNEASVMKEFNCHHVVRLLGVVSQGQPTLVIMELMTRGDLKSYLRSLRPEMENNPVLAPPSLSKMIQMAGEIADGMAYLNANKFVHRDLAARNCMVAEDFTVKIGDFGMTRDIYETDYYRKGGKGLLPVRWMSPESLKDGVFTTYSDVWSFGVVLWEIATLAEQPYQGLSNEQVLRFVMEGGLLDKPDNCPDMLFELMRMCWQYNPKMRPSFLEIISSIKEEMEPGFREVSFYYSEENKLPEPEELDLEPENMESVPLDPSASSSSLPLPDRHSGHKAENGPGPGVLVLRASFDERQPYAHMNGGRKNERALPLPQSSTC

Structure (SMILES) | inhibition [%]
N#Cc1cccc(Nc2nccc(-c3cnn4ncccc34)n2)c1 | 8.04
Cc1cc(O)cc(C)c1/C=C/c1cncc(C(=O)N(C)C)c1 | 2.54
CN(C)CCCn1c(-c2nonc2N)nc2cnccc21 | 10.2
COc1cccc(-n2ncc3c(N/N=C/c4ccc(S(C)(=O)=O)cc4)ncnc32)c1 | -6.32
COc1cc(Nc2nccc(-c3cnn4ncccc34)n2)cc(OC)c1 | 13.8
NC(=O)c1cccc(Nc2nccc(Nc3cccc(F)c3)n2)c1 | 1.8
NS(=O)(=O)c1ccc(Nc2cc(-c3cccc(O)c3)n[nH]2)cc1 | 5.98
CC(C)c1ccc(Nc2nccc(-c3cnn4ncccc34)n2)cc1 | 11.8
O=C1Nc2ccccc2/C1=C/Nc1ccc2[nH]c(=O)[nH]c2c1 | 7.08
CN1CCN(C(=O)c2ccc(NC(=O)Nc3ccc(N(C)c4ccnc(Nc5ccc(CS(C)(=O)=O)cc5)n4)cc3)cc2)CC1 | 3.48
CCn1c(-c2nonc2N)nc2c(C#CC(C)(C)O)nc(OCCNC)cc21 | 5.39
COc1cccc(-n2ncc3c(N/N=C/c4ccc(C)cc4)ncnc32)c1 | 5.92
NS(=O)(=O)c1cccc(Nc2cc(-c3ccc(F)cc3)n[nH]2)c1 | 0.35
Cc1cc(Cl)cc2c1NC(=O)C2=NNc1ccc(S(N)(=O)=O)cc1 | 2.32
CN(C)C(=O)O[C@@H]1CN[C@@H](C#Cc2cc3ncnc(Nc4ccc(OCc5cccc(F)c5)c(Cl)c4)c3s2)C1 | -0.74
CN(C)c1cc2c(Nc3ccc4c(cnn4Cc4ccccc4)c3)ncnc2cn1 | 0.45
CN(C)C(=O)O[C@H]1CN[C@H](C#Cc2cc3ncnc(Nc4ccc(OCc5cccc(F)c5)c(Cl)c4)c3s2)C1 | 3.22

Structure (SMILES) | inhibition [%]
COc1ccc(-c2nn3ncccc3c2-c2ccnc(Nc3cccc(C(F)(F)F)c3)n2)cc1 | -1.5
COc1cc(/C=N/Nc2ncnc3c2cnn3C(C)C)ccc1O | 9.1
Cc1ccc2c(-c3ccnc(Nc4cccc(C(F)(F)F)c4)n3)c(-c3ccccc3)nn2n1 | 2.54
Cc1cc(-c2ccccn2)cc(C)c1/C=C/c1cncc(-c2nn[nH]n2)c1 | 16.5
c1ccc(Cc2nc3ccc(Nc4ncnc5ccccc45)cc3[nH]2)cc1 | 2.6
NS(=O)(=O)c1ccc(NC=C2C(=O)Nc3ccc4ncsc4c32)cc1 | 12.2
Cc1ccc2c(c1)/C(=N/Nc1ccc(S(N)(=O)=O)cc1)C(=O)N2 | -1.37
Nc1nccc(C#Cc2cncnc2Nc2ccc(OCc3cccc(F)c3)c(Cl)c2)n1 | 3.97
CCCN1CCCC(c2ccc(Nc3nc(Nc4cc(F)ccc4C(N)=O)c4cc[nH]c4n3)c(OC)c2)C1 (stereo not drawn) | 93
O=C1Nc2ccc(-c3cccnc3)cc2C1=Cc1cc(Br)c(O)c(Br)c1 | 3.8
ON=C1CCc2cc(-c3nc(C4CCNCC4)[nH]c3-c3ccncc3)ccc21 | -1.78
Oc1cccc(-c2nc(-c3ccccc3)[nH]c2-c2ccncc2)c1 | 2.68
Cc1ccc2c(-c3ccnc(Nc4ccc5c(c4)OCCO5)n3)c(-c3ccc(C(F)(F)F)cc3)nn2n1 | -4.21
O=S(=O)(CCOCc1ccc(-c2ccc3ncnc(Nc4ccc(OCc5cccc(F)c5)c(Cl)c4)c3c2)o1)c1ccccc1 | 13
COc1cc2ncnc(Nc3ccc4c(cnn4Cc4ccccc4)c3)c2cc1OC | -1.14
COC(=O)Nc1nc2cc(Oc3ccc(NC(=O)Nc4cccc(Br)c4)cc3)ccc2[nH]1 | 3.08
